From PubChem BioAssay
Shown are actives, neighbours in structure and some others; about 2.3% of the full set was active somewhere.
A549 viability: Nrf2 qHTS screen for inhibitors: counterscreen for cytotoxicity. A549 ARE-Fluc cells, CellTiter-Fluor viability, 18-24 h. Potency, µM (top dose mostly 46 µM), hits mostly inhibitors. 390,000 tested, 0.16% active
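A549 ARE-Fluc cells in 5% FBS OPTI-MEM, 5000 cells/well, rested 2 h then exposed to compounds in concentration-response for 18-24 h at 37 °C. Viability by CellTiter-Fluor fluorescence (Ex 405/Em 525) after 30 min; luciferase luminescence (BugLite, 15 min, RT) read afterwards.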
Nrf2 inh: Nrf2 qHTS screen for inhibitors | A549 ARE-Fluc reporter, luciferase luminescence, 18-24 h | Potency, µM (highest dose often 46 µM), most hits filed as inhibitors | 360,000 tested, 2.1% active; also: nearly all actives have a fitted effect of over 60% in size
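A549 ARE_Fluc cells (5000/well, 5% FBS OPTI-MEM) pre-incubated 2 h, then treated with compounds 18-24 h at 37C/5% CO2 in concentration-response. CellTiter-Fluor viability read first; BugLite luciferase luminescence after 15 min at room temperature gives Nrf2 activity.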
Mito fusion yeast: qHTS Assay for Small Molecule Inhibitors of Mitochondrial Division or Activators of Mitochondrial Fusion; S. cerevisiae fusion-defective mutant growth rescue, CellTiterGlo 48 h; Potency, µM (top dose mostly 46.1 µM), hits mostly activators; 320,000 tested, 0.23% active; also: nearly all actives have a fitted effect of over 45% in size
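Compounds are tested for their ability to restore growth of mitochondrial fusion-defective yeast strains at non-permissive 37C in YPEG medium over 48 hours. Viability is quantified by luciferase luminescence.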
miR-21 reporter: qHTS Assay for Modulators of miRNAs and/orActivators of miR-21. Potency, µM (top dose mostly 38.3 µM), hits mostly activators. 340,000 tested, under 10 active. AID 2288, 2010. HeLa miR-21 FLuc reporter, luciferase, 48 h;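 also: miR-21 action dims this reporter so a rising signal means less miR-21 action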
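HeLa miR-21-FLuc reporter line, endogenous miR-21; 2000 cells/well in DMEM/10% FBS; compound titration up to ~40uM final, 48 h, 37 degree Celsius; luciferase detection reagent, 15 min lysis, CCD luminescence.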
Nrf2 activator: qHTS of Nrf2 Activators; AREc32 ARE-luciferase reporter (MCF7-derived line), luminescence, 24 h; Potency, µM (titrated, usually from 46.1 µM), actives largely listed as activators; 410,000 tested, 0.31% active; also: nearly all actives have a fitted effect of over 65% in size
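ARE-driven firefly luciferase activity in AREc32 cells measured after a 24 hr compound exposure at 37 deg C, using Steady-Glo reagent and a 30 min room-temperature hold.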
Each line names hits and unclear results; the compound was inactive in the other large screens; ! = not confirmed by another sample. Calls follow the shape of the dose curve; as a rule, active = well fitted curve in the direction sought with a large enough effect; inconclusive = small, poorly fitted or top-dose-only effect, or another doubt; inactive = no such curve, though single readings can be large; an effect the other way counts as inactive or inconclusive.

Cc1cc2n(n1)CCCN2C(=O)Nc1ccccc1F	none (no result: Mito fusion yeast)
Cc1ccc(O)c(NC(=O)c2cc(C)no2)c1	Nrf2 inh inconclusive, Nrf2 activator 12.6µM
Cc1ccc(S(=O)(=O)Oc2ccc(/C=N/NC(=O)c3nn(C)cc3Cl)cc2)cc1	Nrf2 inh 18µM
CC(C)C(C)NC(=O)COc1ccc(Sc2ccc(OCC(=O)NC(C)C(C)C)cc2)cc1 (stereo not drawn)	Nrf2 inh 20.6µM
COc1cc(OC)c(NC(=O)CCCn2nc(C)c3sc4ccccc4c3c2=O)cc1Cl	A549 viability inconclusive, Nrf2 inh inconclusive (no result: Mito fusion yeast)
CCN(CC)S(=O)(=O)c1cc(NC(=O)C2CCN(c3ncnc4sc(C)c(C)c34)CC2)ccc1Cl	A549 viability inconclusive, Nrf2 inh 11.6µM (no result: miR-21 reporter)
Cc1ccc(N2CC(c3nc(-c4ccc(Cl)cc4)no3)CC2=O)cc1F (stereo not drawn)	none (no result: Mito fusion yeast)
CCC(=O)NC(c1ccc(OC)cc1)c1cc(Cl)c2cccnc2c1O (stereo not drawn)	Nrf2 inh 26µM
O=[N+]([O-])c1cccc(CNc2ccc3c(c2)CCC3)c1	Mito fusion yeast 14µM
COc1ccc(CN2[C@@H](CC(C)=O)c3ccc(/C=C/C(C)=O)cc3S2(=O)=O)cc1	none (no result: Mito fusion yeast, miR-21 reporter)
NS(=O)(=O)c1ccc(CCNC(=O)CN2CCN(c3ccc(F)cc3)CC2)cc1	Nrf2 inh 16.4µM
CCN(c1cccc(C)c1)C(CNS(=O)(=O)c1ccccc1)c1ccccc1 (stereo not drawn)	Nrf2 inh inconclusive (no result: Mito fusion yeast)
O=C(Nc1ccc(N2CCN(c3ccc(C(F)(F)F)cn3)CC2)nc1)c1cccs1	Nrf2 inh inconclusive
COc1ccc(OC)c(CCNC(=O)c2cnn(-c3ccc(C)cc3C)c2C2CCN(C(=O)OC(C)(C)C)CC2)c1	Nrf2 inh 18.4µM (no result: Mito fusion yeast)
CC1CCN(S(=O)(=O)c2ccc3nc(NCc4ccccc4)ccc3c2)CC1	Nrf2 inh 16µM (no result: Mito fusion yeast)
CCC(=O)N1CCc2cc(CNS(=O)(=O)c3c(C)cc(C)cc3C)ccc21	none (no result: Nrf2 inh, Mito fusion yeast)
COC(=O)/C=C/c1ccc2c(c1)S(=O)(=O)N(Cc1ccc(OC)cc1)[C@H]2CC(=O)OC	Nrf2 activator 18µM (no result: Mito fusion yeast, miR-21 reporter)
Cc1ccc(NC(=O)C2CC(=O)N(Cc3ccccc3)C2)cc1S(=O)(=O)N1CCCCCC1 (stereo not drawn)	Nrf2 inh inconclusive
Cc1ccc(CS(=O)(=O)c2ncc(Cl)c(C(=O)Nc3nnc(C(C)C)s3)n2)cc1	A549 viability inconclusive, Nrf2 inh 21µM!, miR-21 reporter inconclusive
Cc1[nH]nc2c1C1(C(=O)N(Cc3ccc(Cl)cc3)c3ccccc31)C(C#N)=C(N)O2 (stereo not drawn)	Nrf2 inh 21µM
COc1ccc(Cl)cc1NC(=O)c1cc(C)no1	Nrf2 activator 8.91µM
Clc1ccccc1-c1nnc(COc2ccccc2)o1	Nrf2 inh inconclusive (no result: Mito fusion yeast)
CC(=O)NC(c1cc(F)c2cccnc2c1O)C(C)C (stereo not drawn)	none (no result: A549 viability, Nrf2 inh, miR-21 reporter, Nrf2 activator)
O=S(=O)(c1ccccc1C(F)(F)F)N1CCN(c2nc(-c3ccccc3)nc3ccccc23)CC1	Nrf2 inh inconclusive (no result: Mito fusion yeast, miR-21 reporter, Nrf2 activator)
CCOC(=O)CSc1nc2sc(C)c(C)c2c(=O)[nH]1	Nrf2 inh inconclusive
O=C(Nc1ccccc1C(=O)N/N=C/c1ccco1)c1ccc(Cl)cc1	Nrf2 activator inconclusive
CCOC(=O)c1cccc(NC(=O)CC2C(=O)N(c3ccc(Cl)cc3)C(=O)N2C2CCCC2)c1 (stereo not drawn)	A549 viability inconclusive, miR-21 reporter inconclusive (no result: Mito fusion yeast)
COc1cc(OC)c(NC(=O)c2cc3ccccc3cc2O)cc1Cl	Nrf2 inh 25.9µM (no result: Mito fusion yeast, miR-21 reporter)
O=C(Nc1ccc(O)cc1)C1CCCN1S(=O)(=O)c1ccc(F)cc1 (stereo not drawn)	Nrf2 inh 15µM
CCc1nnc(NC(=O)c2nc(S(=O)(=O)Cc3ccccc3)ncc2Cl)s1	A549 viability inconclusive, miR-21 reporter inconclusive, Nrf2 activator 14µM
COc1ccccc1OCc1ccc(C(=O)Nc2ccccc2)cc1	none (no result: miR-21 reporter)
Cc1ccccc1/C=C1\C(=O)Nc2ccc(F)cc21	A549 viability inconclusive, Nrf2 inh 2.91µM, Mito fusion yeast inconclusive, Nrf2 activator inconclusive
